Here are results for eight molecules from PubChem BioAssay (EPA / NIEHS).

Where “and” joins values, the source holds several entries; their conditions need not be identical. Equal entries are not always repeated. Results filed as inconclusive are left out. The source holds several records for some structures; these can differ, active in one and inactive in another. Calls of active or inactive are those of the source. The calls were made as follows, unless noted: active = hit-call score of the fitted dose curve at least 0.9, where 1 is the maximum; inactive = score below 0.9.

For assay [1], the target named is Oxysterols receptor LXR-beta (Homo sapiens) (UniProt P55055). The experiment in a line: ATG_LXRb_TRANS: Attagene TRANS-FACTORIAL HepG2 Assay for human Liver X Receptor beta (LXRb) (AID 2282981; active = hit-call score of the fitted dose curve at least 0.9, where 1 is the maximum). The conditions noted are these: HepG2 Attagene TRANS GAL4-LXRb reporter, mRNA. The method in brief:
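Liver-derived HepG2 cells transfected with Gal4-responsive reporters were dosed for 24 h. Activation was scored as rise in reporter mRNA, by RT-PCR and capillary electrophoresis, above DMSO baseline.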

Assay [2] addresses Hepatocyte nuclear factor 4-alpha (Homo sapiens) (UniProt P41235). Nature of the assay: ATG_HNF4a_TRANS: Attagene TRANS-FACTORIAL HepG2 Assay for human Hepatocyte Nuclear Factor 4 alpha (HNF4a) (AID 2282982; active = hit-call score of the fitted dose curve at least 0.9, where 1 is the maximum). The conditions noted are these: HepG2 HNF4a transactivation reporter, mRNA readout. The method in brief: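 Using HepG2 liver cells transfected with GAL4-UAS reporter units, chemical-induced mRNA increases were assessed after 24 hours. Fluorescent RT-PCR fragments were separated by capillary electrophoresis and compared with DMSO negative controls.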

A short description of assay [3]: ATG_M_06_TRANS: Attagene TRANS-FACTORIAL HepG2 Assay for M06 Transcription Factor (Internal Marker) (AID 2282983; active = hit-call score of the fitted dose curve at least 0.9, where 1 is the maximum;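 as to outcome: reporter transcript level by RT-PCR then capillary electrophoresis fluorescence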). Conditions: HepG2 Attagene TRANS M06 internal marker reporter. Put shortly:
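In this multiplexed HepG2 system, compounds are incubated 24 h with cells carrying GAL4-UAS reporter units. Reporter RNA is amplified and resolved by capillary electrophoresis, and induction is scored against DMSO.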

The nature of assay [4]: ATG_M_32_TRANS: Attagene TRANS-FACTORIAL HepG2 Assay for M32 Transcription Factor (Internal Marker) (AID 2282984; active = hit-call score of the fitted dose curve at least 0.9, where 1 is the maximum;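 also: transcript level of a background control reporter unit measured by RT-PCR and capillary electrophoresis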). Conditions: HepG2 Attagene TRANS M32 internal marker reporter. Put shortly:
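Fluorescence-detected mRNA induction, HepG2 liver cells, 24 h after dosing. Multiple GAL4-UAS reporter units introduced by transient transfection; background-control endpoint analysed for gain of signal against DMSO.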

The target in assay [5] is Nuclear respiratory factor 1 (Homo sapiens) (UniProt Q16656). Nature of the assay: ATG_NRF1_CIS: Attagene CIS-FACTORIAL HepG2 Assay for human Nuclear Respiratory Factor 1 (NRF1) Orphan Gene (AID 2282987). The conditions noted are these: HepG2 NRF1 cis-element reporter, Attagene multiplex; actives raise or lower the signal. Put shortly: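 Transcriptional reporter readout, one component of a 52-endpoint multiplexed HepG2 panel. Exposure 24 h; mRNA detected via RT-PCR and fluorescent capillary electrophoresis; fitting in both directions against DMSO.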

Assay [6] in a line: ATG_NFI_CIS: Attagene CIS-FACTORIAL HepG2 Assay for human Nuclear Factor I (NFI) (AID 2282989). Conditions: HepG2 cis-regulatory reporter, NFI response element transcription; actives raise or lower the signal. Put shortly: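 Transfected HepG2 liver cells, exposed 24 h, supplied total RNA for oligo(dT) reverse transcription and reporter-specific PCR. Labelled, HpaI-cut fragments were sized by capillary electrophoresis; DMSO set the baseline for bidirectional fitting.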

Assay [7] deals with Myc proto-oncogene protein (Homo sapiens) (UniProt P01106). The experiment in a line: ATG_Myc_CIS: Attagene CIS-FACTORIAL HepG2 Assay for human Myelocytomatosis (Myc) Proto-Oncogene Transcription Factor (AID 2282990). Conditions: HepG2, Attagene cis-reporter transcription factor activity; actives raise or lower the signal. The method in brief:
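DMSO-normalised, bidirectionally fitted reporter mRNA signal. HepG2 cells transfected with cis reporter constructs, treated 24 h; transcripts detected by RT-PCR, 6-FAM primer extension and CE.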

Assay [8] is described as follows: ATG_NF_kB_CIS: Attagene CIS-FACTORIAL HepG2 Assay for human Nuclear Factor Kappa B (NF-kB) (AID 2282991). Conditions: HepG2 Attagene cis-factorial NF-kB reporter mRNA; actives raise or lower the signal. The method in brief: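 HepG2, transient multi-reporter transfection, cis promoter elements (endogenous TFs). 24 h exposure. Total RNA → RT → PCR → 6-FAM label → HpaI → CE. Gain/loss vs DMSO.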

Assay [9] can be described thus: ATG_NRF2_ARE_CIS: Attagene CIS-FACTORIAL HepG2 Assay for human Nuclear Factor Erythroid 2 Related Factor 2 (NFR2) response to Antioxidant Response Elements (ARE) (AID 2282992).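 As to AC50: reporter mRNA level measured by RT-PCR and capillary electrophoresis fluorescence.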 The conditions noted are these: HepG2 Attagene ARE/NRF2 reporter, transcription factor activity; actives raise or lower the signal. Put shortly:
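Fluorescence intensity of reporter-specific cDNA fragments, separated by capillary electrophoresis, reflects mRNA induction in transfected HepG2 cells at 24 h. Activity is fitted bidirectionally, DMSO serving as baseline.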

Assay [10] is described as follows: ATG_Oct_MLP_CIS: Attagene CIS-FACTORIAL HepG2 Assay for human Octamer-Binding Transcription Factor (Oct) (AID 2282993). The conditions noted are these: HepG2 Attagene cis-factorial Oct reporter, mRNA; actives raise or lower the signal. Put shortly:
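Using HepG2 cells bearing transfected cis-reporter constructs, mRNA induction was read after 24 h by fluorescent RT-PCR and capillary electrophoresis, with DMSO defining baseline for gain- or loss-of-signal fits.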

The target of assay [11] is Cellular tumor antigen p53 (Homo sapiens) (UniProt P04637). Nature of the assay: ATG_p53_CIS: Attagene CIS-FACTORIAL HepG2 Assay for human p53 Transcription Factor (AID 2282994). Conditions: HepG2 p53 cis-element reporter, Attagene mRNA; actives raise or lower the signal. The method in brief: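 Transiently transfected HepG2 (multiple cis reporter transcription units); exposure 24 h; reporter RNA via RT-PCR, 6-FAM extension, 2 h HpaI digest at 37 C, CE detection; DMSO baseline.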

The nature of assay [12]: BSK_3C_TissueFactor: BioMAP Diversity Plus: 3C Assay for Tissue Factor Biomarker Activity (AID 2282997). Conditions: BioMAP 3C HUVEC, tissue factor biomarker readout; actives raise or lower the signal. The method in brief:
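Readout: Tissue Factor ELISA. Cells: human primary umbilical vein endothelium. Time: 24 h after dosing. Analysis: bidirectional fit, DMSO baseline.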

Assay [13] is described as follows: BSK_3C_VCAM1: BioMAP Diversity Plus: 3C Assay for Vascular cell adhesion molecule 1 (VCAM1) Biomarker Activity (AID 2282999). Conditions: BioMAP 3C HUVEC, VCAM1 ELISA, cytokine-stimulated; actives raise or lower the signal. Put shortly:
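Vascular primary endothelium (human umbilical vein) was exposed to chemicals and assayed 24 h later. VCAM-1 levels came from ELISA, with DMSO serving as baseline for bidirectional fitting.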
(In an ELISA, binding on a coated surface is turned into a signal by an enzyme label.)

Assay [14] in a line: BSK_4H_Eotaxin3: BioMAP Diversity Plus: 4H Assay for Eotaxin 3 Biomarker Activity (AID 2283000).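 As to outcome: CCL26 protein level quantified by ELISA in parallel with SRB cytotoxicity check.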 Conditions: primary human endothelial cells (HUVEC); actives raise or lower the signal. Put shortly:
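HUVEC, 24 h post-dose, ELISA for Eotaxin-3/CCL26. Gain or loss of signal fitted bidirectionally vs DMSO baseline.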

Assay [15] has as its target human Peroxisome Proliferator-activated Receptor alpha (PPARa), PPARA (gene 5465) (UniProt Q07869). The experiment in a line: ATG_PPARa_TRANS: Attagene TRANS-FACTORIAL HepG2 Assay for human Peroxisome Proliferator-activated Receptor alpha (PPARa) (AID 2283001; active = hit-call score of the fitted dose curve at least 0.9, where 1 is the maximum;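 as to AC50: potency for gain of reporter signal over DMSO so agonist or activator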). Put shortly:
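Exposure: 24 h, transiently transfected HepG2 cells. Endpoint: GAL4-UAS reporter mRNA, RT-PCR with capillary electrophoresis fluorescence. Baseline: DMSO; increases fitted.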

For assay [16], the target named is Transcriptional activator Myb (Homo sapiens) (UniProt P10242). Nature of the assay: ATG_Myb_CIS: Attagene CIS-FACTORIAL HepG2 Assay for human Myeloblastosis (Myb) Proto-Oncogene Transcription Factor (AID 2282986). Conditions: HepG2 Attagene CIS-FACTORIAL Myb reporter transcription; actives raise or lower the signal. The method in brief:
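Fluorescence signals from capillary electrophoresis of RT-PCR-amplified reporter cDNA give the read-out. Cells: HepG2 transfected with multiple cis-regulated reporter units. Exposure lasts 24 hours; DMSO defines baseline for gain or loss of signal.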

Assay [17] is described as follows: BSK_3C_uPAR: BioMAP Diversity Plus: 3C Assay for Urokinase-type plasminogen activator receptor (uPAR) Biomarker Activity (AID 2282998). Conditions: BioMAP 3C HUVEC, uPAR biomarker ELISA; actives raise or lower the signal. Put shortly:
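In this endothelial cell-based assay, human umbilical vein primary cells were treated with chemicals and harvested at 24 h. uPAR was quantified using ELISA, with gains or losses fitted relative to DMSO controls.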

The target of assay [18] is Bile acid receptor (Homo sapiens) (UniProt Q96RI1). Nature of the assay: ATG_FXR_TRANS: Attagene TRANS-FACTORIAL HepG2 Assay for Farnesoid X Receptor (FXR) (AID 2282979; active = hit-call score of the fitted dose curve at least 0.9, where 1 is the maximum;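 also: hits raise reporter mRNA above DMSO so AC50 marks FXR activation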). Conditions: HepG2 Attagene TRANS FXR-GAL4 reporter transcription. The method in brief: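 HepG2 cells transiently transfected with reporter constructs in which a chimeric FXR-GAL4 protein drives a GAL4-UAS reporter; 24 h compound exposure. Reporter mRNA measured by RT-PCR, FAM labelling, HpaI digestion and capillary electrophoresis; gain-of-signal versus DMSO.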
Chain of Bile acid receptor (Homo sapiens) (Q96RI1 whole entry, looked up, the tested form may be a part): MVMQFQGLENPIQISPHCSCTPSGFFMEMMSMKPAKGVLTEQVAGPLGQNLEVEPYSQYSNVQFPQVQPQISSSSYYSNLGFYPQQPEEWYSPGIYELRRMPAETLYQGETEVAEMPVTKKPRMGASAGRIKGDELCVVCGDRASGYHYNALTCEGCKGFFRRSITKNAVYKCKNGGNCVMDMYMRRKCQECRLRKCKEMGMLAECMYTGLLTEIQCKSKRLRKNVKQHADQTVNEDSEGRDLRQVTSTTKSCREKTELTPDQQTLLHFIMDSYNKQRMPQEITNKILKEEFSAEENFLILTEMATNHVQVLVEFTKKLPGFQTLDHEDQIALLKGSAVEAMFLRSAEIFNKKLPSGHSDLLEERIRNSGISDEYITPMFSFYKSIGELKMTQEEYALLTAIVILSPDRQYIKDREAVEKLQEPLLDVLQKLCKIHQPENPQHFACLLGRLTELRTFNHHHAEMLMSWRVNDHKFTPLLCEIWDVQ

Chain of Hepatocyte nuclear factor 4-alpha (Homo sapiens) (P41235 whole entry, looked up, the tested form may be a part): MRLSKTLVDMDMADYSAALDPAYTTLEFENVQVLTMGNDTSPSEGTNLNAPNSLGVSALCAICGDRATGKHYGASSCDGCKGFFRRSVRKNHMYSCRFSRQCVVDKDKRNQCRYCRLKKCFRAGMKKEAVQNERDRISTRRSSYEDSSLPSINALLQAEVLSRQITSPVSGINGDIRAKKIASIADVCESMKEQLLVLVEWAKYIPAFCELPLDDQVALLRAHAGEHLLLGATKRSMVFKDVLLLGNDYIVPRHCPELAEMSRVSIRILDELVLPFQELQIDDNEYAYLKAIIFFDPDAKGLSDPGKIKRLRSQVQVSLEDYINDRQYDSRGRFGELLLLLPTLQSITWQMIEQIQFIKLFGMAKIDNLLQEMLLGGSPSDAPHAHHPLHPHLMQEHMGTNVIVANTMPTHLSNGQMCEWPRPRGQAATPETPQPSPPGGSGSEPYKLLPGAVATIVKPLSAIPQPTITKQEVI
Chain of Oxysterols receptor LXR-beta (Homo sapiens) (P55055 whole entry, looked up, the tested form may be a part): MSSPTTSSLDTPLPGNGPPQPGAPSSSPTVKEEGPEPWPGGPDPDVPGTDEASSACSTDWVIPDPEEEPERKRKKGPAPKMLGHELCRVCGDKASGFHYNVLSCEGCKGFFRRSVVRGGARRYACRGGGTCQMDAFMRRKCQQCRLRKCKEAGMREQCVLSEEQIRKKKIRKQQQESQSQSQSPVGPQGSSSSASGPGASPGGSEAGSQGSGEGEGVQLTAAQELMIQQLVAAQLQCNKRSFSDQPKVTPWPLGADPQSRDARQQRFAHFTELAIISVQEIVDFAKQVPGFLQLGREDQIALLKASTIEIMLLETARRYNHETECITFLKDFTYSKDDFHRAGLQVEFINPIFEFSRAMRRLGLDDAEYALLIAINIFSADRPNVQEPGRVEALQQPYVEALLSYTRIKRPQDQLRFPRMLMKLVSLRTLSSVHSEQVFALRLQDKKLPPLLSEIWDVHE
Chain of Myc proto-oncogene protein (Homo sapiens) (P01106 whole entry, looked up): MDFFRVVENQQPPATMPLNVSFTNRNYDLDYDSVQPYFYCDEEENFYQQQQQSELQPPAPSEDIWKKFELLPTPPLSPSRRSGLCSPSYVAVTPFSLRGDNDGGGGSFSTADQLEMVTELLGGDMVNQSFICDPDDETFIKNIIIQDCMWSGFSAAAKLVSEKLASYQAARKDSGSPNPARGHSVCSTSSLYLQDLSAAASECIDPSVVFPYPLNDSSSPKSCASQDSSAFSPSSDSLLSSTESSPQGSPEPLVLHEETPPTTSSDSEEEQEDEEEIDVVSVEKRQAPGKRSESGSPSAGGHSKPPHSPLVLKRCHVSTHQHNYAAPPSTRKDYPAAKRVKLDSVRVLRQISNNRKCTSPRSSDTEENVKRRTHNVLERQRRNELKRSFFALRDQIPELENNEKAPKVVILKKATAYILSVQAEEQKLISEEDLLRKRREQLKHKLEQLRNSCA
Chain of Nuclear respiratory factor 1 (Homo sapiens) (Q16656 whole entry, looked up): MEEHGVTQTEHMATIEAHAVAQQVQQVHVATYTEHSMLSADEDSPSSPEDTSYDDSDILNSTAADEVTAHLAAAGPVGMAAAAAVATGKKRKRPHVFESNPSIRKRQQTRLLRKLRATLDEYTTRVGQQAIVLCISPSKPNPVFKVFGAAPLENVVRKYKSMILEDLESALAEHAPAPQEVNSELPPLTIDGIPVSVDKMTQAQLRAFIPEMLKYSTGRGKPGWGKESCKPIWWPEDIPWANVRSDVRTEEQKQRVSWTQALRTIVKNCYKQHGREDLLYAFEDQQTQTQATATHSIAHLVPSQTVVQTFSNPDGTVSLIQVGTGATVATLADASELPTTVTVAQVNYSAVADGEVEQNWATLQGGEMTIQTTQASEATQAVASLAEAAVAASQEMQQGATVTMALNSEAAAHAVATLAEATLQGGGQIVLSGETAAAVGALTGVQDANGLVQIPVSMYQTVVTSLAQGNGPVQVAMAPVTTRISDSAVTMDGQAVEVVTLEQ
Chain of human Peroxisome Proliferator-activated Receptor alpha (PPARa), PPARA (gene 5465) (Q07869 whole entry, looked up, the tested form may be a part): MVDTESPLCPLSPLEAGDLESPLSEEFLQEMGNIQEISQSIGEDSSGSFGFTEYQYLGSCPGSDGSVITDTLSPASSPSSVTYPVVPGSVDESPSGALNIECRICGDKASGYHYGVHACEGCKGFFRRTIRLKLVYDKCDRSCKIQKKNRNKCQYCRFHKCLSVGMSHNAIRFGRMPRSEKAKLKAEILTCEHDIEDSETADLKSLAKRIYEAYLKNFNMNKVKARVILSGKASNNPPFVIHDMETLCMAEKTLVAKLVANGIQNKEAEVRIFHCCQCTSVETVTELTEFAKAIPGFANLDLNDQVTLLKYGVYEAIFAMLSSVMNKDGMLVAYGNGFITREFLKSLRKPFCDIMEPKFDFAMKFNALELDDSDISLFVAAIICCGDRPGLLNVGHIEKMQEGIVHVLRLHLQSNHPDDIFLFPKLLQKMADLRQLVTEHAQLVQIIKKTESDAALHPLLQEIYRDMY
Chain of Transcriptional activator Myb (Homo sapiens) (P10242 whole entry, looked up): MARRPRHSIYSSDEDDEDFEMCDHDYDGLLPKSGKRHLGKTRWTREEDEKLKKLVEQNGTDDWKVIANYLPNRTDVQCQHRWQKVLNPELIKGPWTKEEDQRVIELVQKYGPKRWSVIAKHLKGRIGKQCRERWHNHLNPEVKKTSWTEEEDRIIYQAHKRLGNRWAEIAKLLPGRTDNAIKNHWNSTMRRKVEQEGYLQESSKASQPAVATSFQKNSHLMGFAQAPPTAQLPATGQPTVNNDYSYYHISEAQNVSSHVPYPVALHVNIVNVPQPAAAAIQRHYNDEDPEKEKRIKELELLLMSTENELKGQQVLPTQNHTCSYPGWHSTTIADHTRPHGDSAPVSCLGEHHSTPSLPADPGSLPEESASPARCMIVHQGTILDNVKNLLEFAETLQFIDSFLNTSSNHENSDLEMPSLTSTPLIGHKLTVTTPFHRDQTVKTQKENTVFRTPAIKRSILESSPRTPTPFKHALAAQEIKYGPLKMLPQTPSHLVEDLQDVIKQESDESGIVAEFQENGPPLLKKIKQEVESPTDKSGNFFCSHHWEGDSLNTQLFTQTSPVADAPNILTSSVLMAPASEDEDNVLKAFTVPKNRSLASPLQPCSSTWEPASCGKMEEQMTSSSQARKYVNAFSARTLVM
Chain of Cellular tumor antigen p53 (Homo sapiens) (P04637 whole entry, looked up): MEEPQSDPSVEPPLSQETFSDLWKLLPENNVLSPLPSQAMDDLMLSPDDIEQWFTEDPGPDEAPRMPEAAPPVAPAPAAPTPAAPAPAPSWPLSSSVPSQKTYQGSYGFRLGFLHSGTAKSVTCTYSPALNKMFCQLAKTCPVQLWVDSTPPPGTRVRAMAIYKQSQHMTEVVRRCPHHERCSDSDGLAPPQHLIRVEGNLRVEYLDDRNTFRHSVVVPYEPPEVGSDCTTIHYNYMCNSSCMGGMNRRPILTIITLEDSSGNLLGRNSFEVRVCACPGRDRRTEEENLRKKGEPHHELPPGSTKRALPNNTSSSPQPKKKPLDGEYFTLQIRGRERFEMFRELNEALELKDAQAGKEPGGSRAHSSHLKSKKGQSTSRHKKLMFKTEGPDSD

Regarding `ClC1=C(Cl)C(Cl)(Cl)C(Cl)=C1Cl`, the molecule was classed as inactive in assay [1], in assay [2], in [3], in assay [4], in [7] and in assay [15]. Besides, the AC50 (commonly the concentration at which the activity in the assay is half-maximal) in [5] was 14 µM (active) and 9.06 µM (active); in assay [6] it was 15.3 µM (active) and 7.42 µM (active); in assay [8], 8.6 µM (active) and 5.05 µM (active); in assay [9] it was 3.07 µM (active) and 6.04 µM (active); in assay [10] it was 13.4 µM (active) and 6.26 µM (active); in [11], 17.4 µM (active) and 11.1 µM (active). In addition, the figures for the AC50 in assay [12], in [13] and in assay [14] were 5.07 µM (active), 5.82 µM (active) and 7.45 µM (active), respectively.

Consider `Oc1cccc(O)c1`, for which the AC50 in assay [1] is 6.23 nM (active); in [16] it was 2.59 µM (active). In addition, the outcome in assay [3], in assay [4], in assay [5], in [7], in [8] and in assay [9] was inactive. For the same molecule, the outcome in assay [10], in assay [11], in assay [12], in assay [13], in [14] and in assay [15] was inactive.

On to `O=C(O)Cc1cc(I)c(Oc2cc(I)c(O)c(I)c2)c(I)c1`, for which the outcome in [1], in assay [2], in assay [3], in assay [4], in assay [5] and in [11] was inactive. For the same molecule, the result in [17], in assay [13], in [14] and in assay [15] was inactive. Further, the AC50 was 48.6 µM (active) and 16.8 µM (active) in [7]; 105 µM (active) and 46.1 µM (active) in assay [8]; 17 µM (active) and 16.9 µM (active) in assay [9]; 34.8 µM (active) and 33.3 µM (active) in assay [10]; 24.3 µM (active) in assay [12]; 67 µM (active) in assay [15].

`CC(C)(C)CC(C)(C)c1ccc(O)c(-n2nc3ccccc3n2)c1`: the result in assay [18], in assay [3], in assay [5], in assay [6], in assay [7] and in assay [8] was inactive. Moreover, the result in assay [11], in assay [12], in assay [17], in assay [13] and in assay [14] was inactive. Also, the AC50 is 36.4 µM (active) in [9] and 78.5 µM (active) in [10].

Consider `Cc1oc(-c2ccccc2)nc1CCOc1ccc(C[C@H](Nc2ccccc2C(=O)c2ccccc2)C(=O)O)cc1`, for which the call in assay [3], in [4], in [6], in assay [8], in assay [9] and in [11] was inactive. The AC50 in [5] was 18.6 µM (active); in [7], 18 µM (active); in assay [10], 18.2 µM (active); in [12], 36.7 µM (active); in [13], 33.1 µM (active); in [14], 36.2 µM (active).

As to `CCCCCCCC(=O)O`, the outcome in assay [1], in [2], in assay [3], in assay [5], in assay [7] and in assay [9] was inactive. The molecule was called inactive in assay [10], in [11], in assay [12], in [13], in [14] and in assay [15].

Regarding `Oc1cc2ccccc2c2ccccc12`, the molecule was called inactive in assay [1], in assay [3], in [4], in assay [16], in assay [5] and in assay [7]. Further, the molecule was classed as inactive in assay [8], in assay [9], in assay [10] and in assay [11]. Further, the AC50 was 50.8 µM (active) in assay [3], 8.37 µM (active) in assay [12], 8.07 µM (active) in assay [13] and 7.88 µM (active) in [14].

For the molecule `CN1CCN(c2ccccc2/C=C2\SCCN(c3ccc(Cl)c(Cl)c3)C2=O)CC1`, the call in assay [3], in assay [16], in [5], in assay [7], in assay [8] and in assay [10] was inactive. For the same molecule, the molecule was called inactive in assay [11], in [13] and in [14]. Besides, the AC50 in assay [9] was 3.7 µM (active); in assay [12], 6.4 µM (active); in assay [17], 16.2 µM (active).
